# Most compounds without a hit are left out; they make up all but 10% or so of the library.
# G9a inh: G9a (human) methyltransferase inhibition | 350,000 compounds, 8.8% hits | Potency, µM (top dose mostly 102 µM), for the others: at the highest dose activity, negative = inhibition, hits mostly inhibitors | G9a H3K9 monomethylation, AlphaScreen, 2 h | Q96KQ7; also: % is scaled to controls: 0 for no effect and ±100 for the full control effect; nearly all actives have a fitted effect of over 75% in size
# Target sequence (Q96KQ7 913-1193 limits assumed): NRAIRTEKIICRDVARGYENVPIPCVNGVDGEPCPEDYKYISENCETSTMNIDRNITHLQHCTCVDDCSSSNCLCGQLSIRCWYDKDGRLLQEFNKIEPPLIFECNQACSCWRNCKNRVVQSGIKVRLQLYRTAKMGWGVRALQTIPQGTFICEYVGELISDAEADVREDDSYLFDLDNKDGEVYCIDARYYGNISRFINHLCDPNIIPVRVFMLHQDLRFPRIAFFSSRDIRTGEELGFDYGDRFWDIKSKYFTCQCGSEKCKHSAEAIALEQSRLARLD
#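 Chemiluminescent proximity detection of H3K9 monomethylation, read after 10 min bead incubation in the dark. Reaction: 20 nM G9a, 500 nM biotin-H3K9 peptide, 20 uM SAM cofactor, 2 h, room temperature, following 15 min enzyme-compound preincubation.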
# HP1b binding inh: HP1-beta chromodomain-methylated histone interaction inhibition | AlphaScreen HP1-beta / biotin-H3K9me3 peptide binding | Potency, µM (doses to about 114 µM), for inactives: at the top dose activity change, negative = inhibition, actives largely listed as inhibitors | 390,000 compounds, 0.56% hits | AID 540317; also: nearly all actives have a fitted effect of over 70% in size
# Target sequence (P83916 whole entry, looked up): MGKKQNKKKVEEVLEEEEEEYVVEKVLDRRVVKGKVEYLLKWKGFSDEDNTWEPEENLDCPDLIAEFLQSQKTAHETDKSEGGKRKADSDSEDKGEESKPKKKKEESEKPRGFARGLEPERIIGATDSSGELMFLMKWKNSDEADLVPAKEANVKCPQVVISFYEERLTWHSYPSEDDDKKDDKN
#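 Compound inhibition of the preformed complex between 50 nM HP1-beta and 50 nM biotinylated H3K9me3 peptide was read by AlphaScreen. Buffer was PBS pH 7.4 with 0.01% Tween-20. Incubations ran 30 min at room temperature, with 10 ug/mL donor/acceptor beads.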
# GLS inhibitor: blocks human kidney-isoform glutaminase activity; O94925; GLS enzymatic activity, qHTS titration; Potency, µM (doses to about 45.5 µM), without a hit: at the top dose activity change, negative = inhibition, hits mostly inhibitors; 410,000 compounds, 0.21% hits; AID 624170; also: % is scaled to controls: 0 for no effect and ±100 for the full control effect
#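 Compounds were pin-transferred onto hKGA, after which L-glutamine (1 mM solution) and a detection mix of glutamate oxidase, HRP and Amplex Red were added. Initial and 30 min RT fluorescence reads were collected.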
# JMJD2A Tudor: blocks the human JMJD2A Tudor domain. O75164. AlphaScreen JMJD2A-Tudor / H3K4me3 peptide binding. Potency, µM (highest dose often 114 µM), inactives show at the top dose activity change, negative = inhibition, usual class: inhibitors. 390,000 compounds, 4.4% hits; also: % is scaled to controls: 0 for no effect and ±100 for the full control effect; nearly all actives have a fitted effect of over 50% in size
# BAZ2B inh: blocks human BAZ2B | AID 504333 | Q9UIF8 | 360,000 compounds, 4.4% hits | Potency, µM (highest dose often 114 µM), without a hit: top-dose activity change, negative = inhibition, usual class: inhibitors | AlphaScreen BAZ2B-H3K14Ac peptide displacement; also: % is scaled to controls: 0 for no effect and ±100 for the full control effect; nearly all actives have a fitted effect of over 60% in size
#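 In this displacement format the biotinylated H3(5-23) peptide acetylated at Lys14 serves as ligand at 50 nM, with BAZ2B at 50 nM in PBS pH 7.4 containing 0.01% Tween-20. Donor and acceptor beads are 10 ug/mL final.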
# * hit, by the source's call; ? = inconclusive; . = no result shown; ! = not active in a repeat; [ ] = dose if it differs, or a comment. Calls follow the shape of the dose curve; as a rule, active = well fitted curve in the direction sought with a large enough effect; inconclusive = small, poorly fitted or top-dose-only effect, or another doubt; inactive = no such curve, though single readings can be large; an effect the other way counts as inactive or inconclusive. Potency is read from the fitted curve at half-maximal effect.
SMILES,G9a inh,HP1b binding inh,GLS inhibitor,JMJD2A Tudor,BAZ2B inh
Cc1ncc2c(c1OC(=O)c1ccccc1)COC(C)(C)OC2,5%,29%,-1%,-9%,4%
S=c1[nH]nc(CSc2nc3ccccc3s2)o1,1.6µM*,3%,34%,45µM*,?
Oc1ccc2ccccc2c1C=NCc1ccccc1,28µM*,-1%,12%,?,-36%
Cc1[nH]n(C(C)(C)C)c(=O)c1Sc1ccccc1,-26%,35%,2%,-1%,-31%
Cc1oc(C)c2c(=O)cc(-c3ccc4c(c3)OCO4)cc(OC(=O)c3ccccc3Cl)c12,?,-4%,0%,63µM*,45µM*
C/C(CC(=O)NC1CCCCC1)=N\NC(=O)c1ccc(Br)cc1,-19%,37%,-2%,1%,2%
Cc1nc(NC(=O)CN2CCOCC2)sc1C(=O)N(C)C,?,18%,3%,16µM*,-20%
N/C(=N\OS(=O)(=O)c1ccccc1)c1ccncc1,-5%[0.501 µM],-22%,-1%,-6%,?
O=C(CCC1CCCN(C(=O)CCCc2ccccc2)C1)N1CCN(c2ccccn2)CC1 (stereo not given),-30%,45%,-9%,-5%,-6%
COc1cccc(/C=N/NC(=O)c2c(-c3ccccc3)noc2C)c1O,107%[59 µM],19%,15%,?,45µM*
COC(=O)C1=C(O)/C(=C\c2ccc(CNC(=O)C(=O)Nc3ccc(C)c(C)c3)o2)N=C1C,50µM*,-9%,0%,-26%,-4%
CCN(CC(=O)Nc1ccc(C(=O)Nc2ccc(OC)cc2)cc1)Cc1nc2ccccc2c(=O)[nH]1,35µM*,33%,-2%,0%,-13%
C/C(CC(=O)NC1CCCC1)=N\NC(=O)C1CCCCC1,6%,29%,-6%,1%,-16%
Cc1ccc(C(=O)NCCCNC(=O)c2cccnc2)cc1,13%,15%,-11%,3%,-1%
CCOC(=O)c1c(C)[nH]c(N=Nc2cc(C(=O)O)cc(C(=O)O)c2)c1C,-23%[59 µM],-21%,4%,-29%,?
CC(C)C(C(=O)Nc1ccc(S(N)(=O)=O)cc1)N1C(=O)c2ccccc2C1=O (stereo not given),4%,44%,-1%,-5%,-13%
CC(=NNC(=S)N1CCN(C2CCCCCC2)CC1)c1ccccn1,.,?,4%,18µM*,.
Cc1ccccc1N1CC(C(=O)Nc2ccc(S(=O)(=O)N3CCCCC3)cc2)CC1=O (stereo not given),71µM*,36%,-3%,-17%[57.1 µM],-8%
COc1ccccc1C(=O)NC(=S)N1CCCc2ccccc21,10µM*,-11%,1%,?,?
COc1cc(C2c3sc(=O)[nH]c3SC3C(=O)N(c4ccc(C)cc4)C(=O)C32)ccc1O (stereo not given),?,1%,31%,-32%,?
CC(Sc1ccc2ccccc2n1)C(=O)O (stereo not given),50µM*,25%,18%,-11%,2%
COc1ccc(NC2CCCN(C(=O)c3cc(CC(C)C)nc(N)n3)C2)cc1 (stereo not given),45µM*,16%,-10%,-22%,-30%
Nc1cc(N)c(OCC(F)(F)F)cc1OCC(F)(F)F,50µM*,?,-3%,?,?
Cc1nc2ccc(NC(=S)NCCCO)cc2nc1C,28µM*,79µM*,11%,-35%,-10%
Oc1ccc(/C=N/Nc2nccnc2Cl)c(O)c1,38%,30%,18%,50µM*,14µM*
SMILES,G9a inh,HP1b binding inh,GLS inhibitor,JMJD2A Tudor,BAZ2B inh
COc1ccc2[nH]c(=O)c(CN(c3ccccc3OC)S(=O)(=O)c3ccccc3)cc2c1,56µM*,37%,-1%,-21%,-32%
COCCn1c(=NC(=O)c2cc3ccccc3oc2=O)sc2cc(S(N)(=O)=O)ccc21,0%[59 µM],3%,2%,-27%,-6%
COc1cccc(C(=O)Oc2cc(-c3ccccc3)no2)c1,?,28%,0%,-8%,?
COCCNC(=O)c1ccc(CN2CCC(Cc3ccccc3)CC2)cc1,1%,35%,0%,-3%,?
CCOc1ccccc1NC(=O)Nc1cc2c(cc1N1CCCCC1)n(CC)c(=O)n2CC,?,?,27%,?,?
COc1ccc(N=C2C(=O)Nc3c(C)cccc32)cc1,50µM*,-7%,-4%,?,?
CC(=O)N1CCCc2cc(S(=O)(=O)N3CCC(C(=O)N(C)C4CCCCC4)CC3)ccc21,3%[59 µM],26%[57 µM],3%,6%,2%
Cc1cc(/C=N/Nc2nc(N3CCOCC3)nc(N3CCOCC3)n2)c(C)n1-c1ccccc1,-48%,?,-5%,?,.
Cc1[nH]c2ccccc2c1CN1CCC(Cc2ccccc2)CC1,14µM*,?,-2%,0.79µM*,45µM*
O=C1N(Cc2cccnc2)C[C@@H]2C[C@@H](c3ccc(C(F)(F)F)cc3)N3CCC[C@@]123,?,30%,-9%,0%,-17%
CCN(CC)S(=O)(=O)c1cccc(C(=O)Nc2nnc(C)s2)c1,16%[12.7 µM],28%,12%,-15%[11.4 µM],-2%
Cc1ccc(NC(=S)NC2CCSc3ccccc32)cc1 (stereo not given),-5%,4%,3%,?,-19%
N#Cc1nc(-c2ccco2)oc1N1CCN(C(c2ccccc2)c2ccccc2)CC1,?,?,-1%,-35%,?
N#CC1=C(N)NC(SCC(=O)c2ccccc2)=C(C#N)C12CCCC2,50µM*,2%,4%,?,?
CC(C(=O)N1CCCCC1)n1sc2ccccc2c1=O (stereo not given),-8%[59 µM],31%,6%,-13%,-4%
O=C(NCC1(N2CCOCC2)CCCCC1)c1cccc(S(=O)(=O)Nc2ccc(F)cc2)c1,-2%[2.33 µM],12%,0%,-25%,-2%
O=c1[nH]c2ccc(S(=O)(=O)Nc3ccc(Cl)cc3)cc2o1,?,57%,-7%,-8%,-10%
N#CC(=C1C=CC(=NO)C(Cl)=C1)c1ccc(Cl)cc1,.,?,-5%,20µM*,.
Cc1cs/c(=N\N=C\c2cccc([N+](=O)[O-])c2)n1Cc1ccco1,-4%[59 µM],11%,9%,-11%,6%
O=C(CSc1nnc(-c2ccco2)n1Cc1ccco1)Nc1ccccc1,-44%,15%,-6%,-16%,-38%
C/C(=N\O)C(C)/[N+]([O-])=C/c1nc(C)c(C)n1O (stereo not given),.,5%,29%,7.1µM*,.
Cc1cc(C)n(/N=C\c2c(O)ccc3ccccc23)c(=O)c1C(N)=O,1.1µM*,19%,10%,89µM*,1%
Cc1cccc(CNC(=O)c2ccccc2NC(=O)C2=CSCCO2)c1,33%,11%,3%,-30%,2%

# Screens from PubChem.
